Measurements taken from PubChem BioAssay AID588848 (Broad Institute, 2011).
Measured potencies and affinities stand elsewhere. Inconclusive results are not listed.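 Rule for the calls: active = fitted half-maximal inhibiting dose no more than ten times the top valid dose tested; inconclusive = flat activity from -30 to -70%, or unreliable curve fit; inactive = the rest.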

biological target: CAAX prenyl protease 2 (Homo sapiens) (UniProt Q9Y256); experiment: human Rce1 protease inhibitors, dose response, biochemical, plate reader, dry powder samples (AID 588848); conditions: yeast membranes expressing human Rce1, fluorogenic peptide cleavage; series mostly up to 30 µM; activity change, negative = inhibition: at the top concentration
Sequence (Q9Y256 whole entry, looked up): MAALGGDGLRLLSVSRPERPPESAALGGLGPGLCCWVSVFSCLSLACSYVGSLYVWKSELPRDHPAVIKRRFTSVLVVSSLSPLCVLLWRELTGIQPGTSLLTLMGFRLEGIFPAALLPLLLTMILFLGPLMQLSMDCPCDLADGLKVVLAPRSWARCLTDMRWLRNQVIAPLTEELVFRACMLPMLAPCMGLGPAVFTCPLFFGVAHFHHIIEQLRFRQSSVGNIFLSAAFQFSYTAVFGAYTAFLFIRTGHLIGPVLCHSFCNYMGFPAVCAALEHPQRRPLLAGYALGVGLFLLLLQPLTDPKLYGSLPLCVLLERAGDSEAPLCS

Activity change, negative = inhibition, inactive:
Nc1nonc1-n1nnc(C(=O)N/N=C/c2cccc(Cl)c2)c1CSc1ccc(Cl)cc1 18.1%
Cc1ccc(SCc2c(C(=O)N/N=C/c3ccccc3)nnn2-c2nonc2N)cc1 10.5%
CC(C)c1c(C(=O)N/N=C/c2cccc3ccccc23)nnn1-c1nonc1N 8.17%
CCOc1cccc(-c2c(C(=O)N/N=C/c3cccs3)nnn2-c2nonc2N)c1 14%
Cc1ccc(NC(=O)CCc2ccc(S(=O)(=O)NC3CCCCC3)cc2)cc1 9.46%
CN(C(=O)COC(=O)c1cn(-c2ccccc2)nc1-c1ccccc1)C1CCS(=O)(=O)C1 (stereo not given) -2.52%
COc1ccc(-n2c(SCc3ccc([N+](=O)[O-])cc3)nnc2-c2ccc(C)cc2)cc1 7.73%
Cc1cccc(-c2nnc(SCc3ccc(C#N)cc3)n2Cc2ccco2)c1 13.3%
Cc1cc(N2CCN(C(c3ccccc3)c3ccccc3)CC2)n2ncnc2n1 -8.64%
CCCOc1ccc(-c2c(C(=O)N/N=C/c3cccs3)nnn2-c2nonc2N)cc1 16.2%
